Experimental data reported in ChEMBL document CHEMBL3988442, “University of Dundee, Small-Polar-MMV Screening Library” (2021).
Out of some 48,000 compounds screened, about 13,000 (27%) showed an effect of 50% or more. The list shows a part of the results.

Each compound was assayed on Wolbachia pipientis (assay: Anti-Wolbachia Cell-Based Screen). Settings: 5 µM.
Type: functional
Parameters: scale not given: in the data most compounds retested in dose-response had high values

Row | SMILES | Percent Effect
1 | CCCN1CCc2nc(SCc3c(C)cc(C)cc3C)[nH]c(=O)c2C1 | 4.96%
2 | CCN(Cc1ccncc1)c1cc(C2CCCNC2)nc(C)n1 (stereo unspecified) | 103.1%
3 | Cc1nc(CN2CCC(CNC(=O)Nc3ccccn3)CC2)oc1C | 15.98%
4 | c1ccc(Cc2noc(CN3CCCCC3C3OCCO3)n2)cc1 (stereo unspecified) | -5.666%
5 | CC(C1CC1)N(C)C(=O)CCn1cccn1 (stereo unspecified) | -12.77%
6 | CN(Cc1ncc[nH]1)CC1CCOc2ccccc2C1 (stereo unspecified) | 5.15%
7 | COc1cccc2c1OCCCN(c1nc(N)nc3c1CCNC3)C2 | -2.498%
8 | O=C1CCCCN1CCc1nc(-c2cccnn2)no1 | 94.65%
9 | CCN1Cc2cc(F)ccc2N(C(=O)C2CCC2)CCC1=O | 113.5%
10 | CCOCCn1c(=O)n(CCC=C(C)C)c2cc(C(=O)O)cnc21 | -10.97%
11 | CC1(c2ccccc2)CCCN(Cc2cncn2C2CCCC2)C1 (stereo unspecified) | -2.034%
12 | Cc1nccn1C1CCCN(C(=O)Cn2ccc(=O)n(C)c2=O)C1 (stereo unspecified) | -5.053%
13 | Cc1csc(CN2CCC3(CC2)COC(COc2ccccn2)C3)n1 (stereo unspecified) | 106.5%
14 | CSC(C)CCN1CCCn2nc(CNC(=O)C3CCC3)cc2C1 (stereo unspecified) | -26.67%
15 | COC(=O)c1ccc(NC(=O)NC2CCc3[nH]ncc3C2)cc1 (stereo unspecified) | -3.404%
16 | Cn1nc2c(cc1=O)CN(Cc1nnc(-c3ccc(F)cc3)o1)CC2 | -3.918%
17 | CCCOc1ccc(OCCN2CCOCS2(=O)=O)cc1 | -1.298%
18 | c1cncc(CN2CCn3cc(CN4CCCCC4)nc3C2)c1 | 99.27%
19 | O=C(C1CCCC1)N1CCCC2(CCN(c3cnccn3)CC2)C1.O=C(O)C(F)(F)F | -29.32%
20 | COCCN1CCC2(CC1)CN(CCn1cccn1)C(=O)CO2.O=C(O)C(F)(F)F | -17.67%
21 | CN(C)C1CCN(C(=O)c2cc3c(s2)CCN3C(=O)C2CC2)CC1.O=C(O)C(F)(F)F | -3.085%
22 | CCNc1ncc(C(=O)NC(c2ccccc2)c2ccco2)cn1 (stereo unspecified) | -3.465%
23 | C1Cc2nc(CCNc3nc(C4CC4)nc4c3CCNCC4)sc2C1 | 0.8801%
24 | Cc1ccc(C(=O)NCCNC(=O)N(C)C(C)c2ccccn2)cc1 (stereo unspecified) | -4.194%
25 | CC(C)c1nccn1C(C)C(=O)N1CCN(c2cnccn2)CC1 (stereo unspecified) | 8.025%
26 | O=C(Cc1cccs1)N1C[C@@H]2COC[C@]2(COCc2cccnc2)C1.O=C(O)C(F)(F)F | -3.131%

Row | SMILES | Percent Effect
27 | Cc1ccc(CN2CC[C@@H]3OCCN(Cc4ccncc4)[C@H]3CC2)s1.O=C(O)C(F)(F)F.O=C(O)C(F)(F)F.O=C(O)C(F)(F)F | 91.24%
28 | CN(Cc1ccccn1)C1COC2(CCN(Cc3nccs3)CC2)C1 (stereo unspecified) | -7.584%
29 | CCc1n[nH]c(C2CN(C(=O)CCc3cccs3)CCO2)n1 (stereo unspecified) | 3.606%
30 | Cc1ncc2c(n1)CN(CC(O)COc1ccc(C#N)cc1)CC2 (stereo unspecified) | -6.644%
31 | CN(C)c1nc(N)nc(CN2CCCC(c3ccccc3)CC2)n1 (stereo unspecified) | -22.19%
32 | Cc1nncn1CCNC(=O)C1SCCc2sccc21 (stereo unspecified) | 0.3971%
33 | CCCc1cc(C(=O)N2CCC3(CC2)CN(CCN(C)C)C(=O)O3)no1 | -10.71%
34 | CN1CCCC1CCn1ccnc1-c1ccc2ccccc2n1 (stereo unspecified) | -11.7%
35 | Cc1ccc(S(=O)(=O)NCC2(O)CCOc3ccccc32)s1 (stereo unspecified) | 0.721%
36 | Cn1cc(CCNC(=O)CCc2ccc3c(c2)OCO3)cn1 | -1.168%
37 | N#Cc1cccc(CNc2cc(CO)ccc2Cl)c1 | -41.9%
38 | Cc1nc2c(s1)C(N(C)C(=O)NCCCC(C)(C)CO)CCC2 (stereo unspecified) | -8.844%
39 | Cn1cc(NC(=O)c2cccc(Cl)c2)c(=O)n(C)c1=O | -1.289%
40 | CSCc1cccc(S(=O)(=O)NCCCN2CCOCC2)c1 | -6.624%
41 | O=C(C[S+]([O-])c1ccc(F)c(F)c1)NCc1cc(F)cc(F)c1 (stereo unspecified) | -8.156%
42 | O=C(c1csc(Br)c1)N1CCCC(n2ccnc2)C1 (stereo unspecified) | -1.444%
43 | O=C(COC1CCCCC1)Nc1ccn(CCc2ccncc2)n1 | -1.367%
44 | Cc1cc(C(F)(F)F)nc(C2(C)CCCN2CC(N)=O)n1 (stereo unspecified) | 81.01%
45 | CNC(=O)[C@H]1C[C@@H]2CN(C(=O)c3ccsc3)C[C@@H]2N1S(C)(=O)=O | 104.8%
46 | CN1C[C@@H](C(=O)NCC(F)(F)F)[C@@]2(CCc3ccccc3C(=O)N2)C1 | 103.7%
47 | CCn1ncc(-c2nc3c[nH]n(CC)c-3n2)c1C | -16.08%
48 | CNC(=O)C1Cn2ccnc2C2(CCN(C(=O)c3ccoc3C)CC2)O1.O=C(O)C(F)(F)F (stereo unspecified) | 5.988%
49 | CCNS(=O)(=O)C1CCN(C(=O)c2c(F)cc(F)cc2F)C1 (stereo unspecified) | -5.983%
50 | O=C(NCCCC(=O)N1Cc2ccccc2C1)NCc1cccnc1 | 2.963%
51 | Cn1/c(=N/C(=O)CSCC(=O)Nc2nccs2)sc2ccccc21 | -2.902%
52 | O=C1CN(CCCNS(=O)(=O)c2cccc(C(=O)NC3CC3)c2)CCN1 | -1.221%

Row | SMILES | Percent Effect
53 | CC(C)CNC(=O)c1cccc(Oc2ccc3nncn3n2)c1 | 96.36%
54 | CC(C)C(NC(=O)c1ccc(Cl)cc1Cl)C(=O)Nc1cnn(C)c1 (stereo unspecified) | 12.86%
55 | Cc1nn2cccnc2c1C(=O)N1CCCC(n2ccnc2)C1 (stereo unspecified) | 4.541%
56 | Cc1cc2nc(-c3cn(C4CCNCC4)nn3)[nH]c2cc1C | -3.563%
57 | COCC(=O)Nc1nccn1Cc1ccc(Br)cc1 | 8.757%
58 | O=C(Cc1cccc(F)c1F)N1CCOC(c2cccc(O)c2)C1 (stereo unspecified) | -10.07%
59 | CN1CCC(c2cccc(CCC(=O)NCC(N)=O)n2)CC1 | 102.3%
60 | O=C(c1cc2c([nH]c1=O)CCC2)N1CCCC1c1ccc(F)cc1 (stereo unspecified) | 20.74%
61 | Cc1noc(Cl)c1CCC(=O)N1CCC(CC(N)=O)CC1 | -2.795%
62 | Cc1ccc(CN2Cc3nccn3CC(Cn3cncn3)C2)s1.O=C(O)C(F)(F)F (stereo unspecified) | 96.42%
63 | Cc1nc2oc(C(=O)N3CCCC3)c(N)c2c2c1CCCC2 | 89.55%
64 | CCCn1nnnc1CSc1nccn1Cc1ccccn1 | -4.795%
65 | CNC(=O)C1CCCCN1C(=O)c1csc(-c2ccccc2)n1 (stereo unspecified) | -0.9781%
66 | Cc1nc(C)c(S(=O)(=O)NC(=O)c2cccs2)s1 | 102.2%
67 | Cc1ccc(CN2CCc3onc(C(=O)NCCN(C)C)c3C2)o1.O=C(O)C(F)(F)F.O=C(O)C(F)(F)F | 74.07%
68 | Cc1nccn1C1CCCN(C(=O)c2cccc(S(C)(=O)=O)c2)C1 (stereo unspecified) | 94.78%
69 | O=C(NCC(c1cccs1)N1CCOCC1)c1ccc(F)cc1Cl (stereo unspecified) | -4.405%
70 | O=C(N1CCOCC1CO)C1(c2cccs2)CCCC1 (stereo unspecified) | 1.205%
71 | Cc1ccoc1C(=O)N1CCC(n2cc(CO)nn2)CC1 | -7.426%
72 | CN(Cc1nnc(C2CC2)n1C)C(=O)c1ccnc(OC2CCC2)c1 | -6.34%
73 | O=C(NCC1CCOC1)c1ccc(OCC(F)(F)F)nc1 (stereo unspecified) | -6.921%
74 | CCN(Cc1ccc2c(c1)OCCO2)C(=O)NCc1nncn1CC | 99.19%
75 | Cl.O=C(c1ccoc1)N1CCC(NCc2ccccc2Cl)CC1 | -26.85%
76 | O=C(c1cccs1)N1CC(Oc2ccccc2Cl)C1 | 11.34%
77 | NC(=O)C1CN(C(=O)Nc2ccccc2OCC(F)(F)F)CCO1 (stereo unspecified) | 120.3%
78 | Cc1cccc(CN2C(=O)CCC23CCN(Cc2nccn2C)CC3)n1 | 88.13%

Row | SMILES | Percent Effect
79 | Cc1c(C(=O)N2CCC(O)(CN(C)C)C2)c2cc(O)ccc2n1C (stereo unspecified) | -4.838%
80 | CC(CC(=O)NS(=O)(=O)c1ccc2c(c1)OCCO2)c1ccc(F)cc1 (stereo unspecified) | -2.674%
81 | Cc1ncsc1C(=O)N1CCCC1c1c(C)nn(C)c1Cl (stereo unspecified) | 100%
82 | CC(C)c1nnc(CN2CCCC2C(=O)OCc2ccccc2)o1 (stereo unspecified) | 4.736%
83 | Cc1ncccc1NC(=O)[C@@H]1CCO[C@@H]2CCN(c3ccccc3)C[C@@H]21.O=C(O)C(F)(F)F.O=C(O)C(F)(F)F | 108.5%
84 | CC(C)c1cc(NCC2(N3CCOCC3)CCCCC2)ncn1 | -13.37%
85 | COc1ccc(Br)c(C(=O)NCCNc2ccc(C(F)(F)F)cn2)c1 | 2.511%
86 | O=C(CN1CCCc2sccc2C1=O)NC1CCc2nccn2C1 (stereo unspecified) | 7.867%
87 | Cc1cncc(C(=O)N2CCN(c3cnn(C)c(=O)c3)CC2)c1 | -23.7%
88 | CC(C)CNC(=O)c1ccc(NC(=O)NC(C)(C)CO)cc1Cl | -9.16%
89 | COCC(=O)N1CCC2(CC1)CC(N1CCOCC1)c1ccc(C)cc12 (stereo unspecified) | 6.475%
90 | Cn1nnnc1SCCNC(=O)c1cccc2ccnn12 | 0.6807%
91 | CC(C)(C)c1nc(CN2CCCC2Cn2cccn2)no1 (stereo unspecified) | 10.76%
92 | CC(C(=O)N1CCCN(c2ncccc2C#N)CC1)n1cncn1 (stereo unspecified) | 99.83%
93 | Cc1c(C(=O)N2CCC(C(O)c3ccc(Cl)cc3)CC2)cnn1C (stereo unspecified) | -1.505%
94 | COc1cccc(OCc2nnc3n2N=C(C(C)(C)C)CS3)c1 | -3.476%
95 | OCc1cccc(CNCc2cccc3c2OCCO3)c1 | 91.71%
96 | CCN(CC)C(=O)c1ccc(Cl)c(NC(=O)c2cnc(C)cn2)c1 | 101.4%
97 | CN(C)C(=O)C1(CCCc2ccccn2)CCN1Cc1nccn1C (stereo unspecified) | 105.4%
98 | CN(C)C(C(=O)NCC(F)(F)F)c1cccc(F)c1 (stereo unspecified) | -4.686%
99 | Cc1nc(C)n(CC2CN(CCCOc3ccccc3C)CCO2)n1 (stereo unspecified) | -2.427%
100 | Cc1nc(C)n(CC2CCCN(Cc3cccc(C(N)=O)c3)C2)n1 (stereo unspecified) | 133.9%
101 | CCOc1cc(CNCCCn2ccnc2)cc(Cl)c1OC | -2.323%
